# Bioassay records deposited in PubChem by several laboratories.
# A selection: hits, their analogues and other compounds. The true share with any hit is near 1.6%.
# PABP FP inh: blocks human PABP binding to poly(A) RNA | inhibition, % at 35 µM | fluorescence polarization | AID 2014 | hit rate 1% among 290,000;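 further: calls also rest on retests at 20 µM and on dose response follow-up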
# eIF4E-4G inh: eIF4E/eIF4G interaction inhibition in translation initiation | inhibition, % at 21.7 µM | TR-FRET eIF4E-eIF4GI(517-606) binding, 2 h | P63073+Q04637 | hit rate 0.37% among 220,000 | AID 782;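 active means inhibition above about 30%, limit read from the data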;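 further: 0% = full FRET control wells and 100% = background wells lacking eIF4GI fragment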
# PABP1 MLLE inh: inhibitors of microRNA-mediated deadenylation, human PABP1 MLLE binding; AID 588489; hit rate 0.36% among 360,000; GST-MLLE / FITC-PAM2 fluorescence polarization; inhibition, % at 20 µM; P11940; in the data active means inhibition above about 35%, passing the limit was not always enough;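 further: plate controls were DMSO wells with GST-MLLE for no effect and wells lacking GST-MLLE protein for full effect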
# eIF4H inh: inhibitors of RNA binding by human eIF4H; Q15056; eIF4H fluorescence polarization binding assay; inhibition, % at 35 µM; AID 2012; hit rate 0.94% among 290,000;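 further: calls also rest on retests at 20 µM and on dose response follow-up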
# PERK inh: human PERK inhibition, primary cell-based screen; Q9NZJ5; hit rate 0.17% among 220,000; inhibition, % at 5.6 µM; CHO PERK-DD fusion, SEAP luminescence translation reporter;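 active means inhibition above the mean inhibition of all tested compounds plus 3 SD, set separately per screening campaign, cut at about 2.9% in these data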;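 further: PERK kinase domain activated by AP20187 dimerizer at 100 nM; 0% = DMSO with dimerizer and 100% = rapamycin at 8.4 µM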
# Target sequence (Q9NZJ5 whole entry, looked up, the tested form may be a part): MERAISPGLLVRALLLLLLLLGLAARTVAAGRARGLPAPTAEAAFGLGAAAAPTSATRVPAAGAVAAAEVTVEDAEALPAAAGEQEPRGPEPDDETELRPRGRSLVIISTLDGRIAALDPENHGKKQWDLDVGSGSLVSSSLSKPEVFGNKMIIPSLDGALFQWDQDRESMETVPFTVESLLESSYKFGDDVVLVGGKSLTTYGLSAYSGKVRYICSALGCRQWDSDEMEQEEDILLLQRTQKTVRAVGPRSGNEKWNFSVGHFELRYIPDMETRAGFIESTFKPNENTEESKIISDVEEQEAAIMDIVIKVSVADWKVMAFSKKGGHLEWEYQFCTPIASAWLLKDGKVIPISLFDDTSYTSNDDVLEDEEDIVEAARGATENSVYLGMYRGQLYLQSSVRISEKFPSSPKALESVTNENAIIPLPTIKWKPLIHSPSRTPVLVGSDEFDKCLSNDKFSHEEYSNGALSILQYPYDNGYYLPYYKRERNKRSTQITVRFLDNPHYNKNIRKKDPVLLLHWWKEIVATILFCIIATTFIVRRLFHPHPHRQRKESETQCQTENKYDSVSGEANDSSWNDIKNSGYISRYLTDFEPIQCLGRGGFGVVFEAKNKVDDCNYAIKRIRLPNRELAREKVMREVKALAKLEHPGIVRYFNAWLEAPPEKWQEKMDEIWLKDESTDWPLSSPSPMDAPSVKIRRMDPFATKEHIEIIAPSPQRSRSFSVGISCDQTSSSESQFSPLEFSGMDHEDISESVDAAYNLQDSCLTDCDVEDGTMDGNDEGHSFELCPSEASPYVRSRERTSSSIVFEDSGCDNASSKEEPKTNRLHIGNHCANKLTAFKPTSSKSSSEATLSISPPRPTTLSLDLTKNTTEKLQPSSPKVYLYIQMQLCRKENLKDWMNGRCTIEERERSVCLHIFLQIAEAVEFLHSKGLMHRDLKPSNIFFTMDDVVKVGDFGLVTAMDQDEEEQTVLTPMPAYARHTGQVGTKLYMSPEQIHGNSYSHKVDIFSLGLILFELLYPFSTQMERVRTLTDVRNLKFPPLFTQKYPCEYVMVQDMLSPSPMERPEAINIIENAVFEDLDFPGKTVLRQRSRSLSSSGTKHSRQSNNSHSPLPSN
# The depositor's hits bear a star; ? = inconclusive; . = no result given; + = active, no number; [ ] = another dose, or the depositor's remark. Unless noted, how the calls were made is not given here.
SMILES,PABP FP inh,eIF4E-4G inh,PABP1 MLLE inh,eIF4H inh,PERK inh
O=C(NCc1cccc(Cl)c1)c1cnccn1,54,-3,3,34*,2
CC1=CC(=C2C(=O)c3ccccc3C2=O)C=C(C)N1C,2,-3,-3,0,-1
CC(C(=O)Nc1ccc(C(=O)O)c(O)c1)N1C(=O)/C(=C\c2ccco2)SC1=S (stereo not drawn),87*,.,-15,100*,.
CCOC(=O)C1=C(Nc2ccc(OC)cc2)OCC1=O,5,1,-2,-6,2.9*
O=C(NC(=S)Nc1ccc(Oc2ccccc2)cc1)c1ccc(Cl)cc1,5,10,41*,-1,0
C=CCn1c(SCC(C)=O)nc2scc(-c3ccco3)c2c1=O,44*,.,-3,67*,.
CCN(CC(=O)NCc1ccc(F)cc1)C(=O)COc1ccc2ccccc2c1,4,3,-5,-18,0
Cc1c(/C=C(\C#N)c2nn(-c3ccccc3)c(N)c2C#N)c2ccccc2n1Cc1ccc(F)cc1,68*,-7,-39,52*,0
C/C(CC(=O)Nc1cc(C)ccn1)=N\NC(=O)c1ccccc1C,25*,0,-2,67,0
CCc1noc(C)c1C(=O)N(CC)CC(=O)Nc1cc(Cl)ccc1C,.,.,-7,.,.
O=C(O)c1cccc(N2C(=O)C=CC2=O)c1,.,.,31,.,.
Nc1cc(S(=O)(=O)Nc2ccccc2Cl)ccc1N1CCCCC1,.,.,23,.,.
CC(C)(C)Cc1c(-c2ccc(F)cc2)nc2ccc(Cl)cn12,.,.,12,.,.
O/N=C/Cc1[nH]c2ccccc2c1-c1ccccc1,5,.,4,1,.
CN(CC(=O)Nc1ccc(Cl)cc1F)C1CCS(=O)(=O)C1 (stereo not drawn),.,.,-12,.,.
Cc1ccc(NC(=O)COC(=O)c2oc3ccccc3c2C)cc1S(=O)(=O)N1CCOCC1,.,.,-3,.,.
Oc1cc(NCCc2cccnc2)cc2cccnc12,.,.,50*,.,.
N#C/C(=C\c1ccc(-c2ccccc2[N+](=O)[O-])o1)C(=O)N1CCOCC1,0,-4,7,61*,1
CC(C)(C)NC(=O)NC(=O)CN1CCN(c2cccc(Cl)c2)CC1,6,85*,7,-16,0
CC(=O)C[C@@H](O)CC(=O)[C@H]1OC(=O)[C@H](C)CCCCc2ccccc21,.,.,6,.,.
OC(Cc1ccnc2ccccc12)C(Cl)(Cl)Cl (stereo not drawn),.,.,7,.,.
C=CCNC(=S)N/N=C(\C)c1ccc(OC)cc1,6,-12,18,8,1
CCn1c(CC(=O)Nc2ccccc2C)nnc1SCC(=O)NC1CCCC1,4,.,-8,-7,.
CCCCOC(=O)Nc1nnc(SCCOc2ccc(C)cc2)s1,7,44*[fluorescence artefact?],11,28,1
O=c1[nH]c(SCc2ccccc2)nc2ccsc12,3,0,4,0,-1
SMILES,PABP FP inh,eIF4E-4G inh,PABP1 MLLE inh,eIF4H inh,PERK inh
Cc1ccccc1CN1CCC(n2nccc2NC(=O)CCOc2ccccc2)CC1,4,.,-10,-1,.
COc1ccc(C(=O)CSc2nnc(-c3ccco3)c(-c3ccco3)n2)cc1,75*,20,35,85,0
Cc1cc(=O)[nH]c(N2CCCCC2)n1,.,.,-3,.,.
COc1cc(/C=N/NC(=O)c2cc(O)cc(O)c2)ccc1OC(=O)c1ccccc1,94*,.,-5,81*,.
CN1C=C(C(F)(F)F)C=C/C1=C(\C#N)c1nnc2n1CCCCC2,0,3,-4,-8,3.1*
O=C(c1cccc(Br)c1)N1CCCc2ccccc21,2,.,2,4,.
Cc1cccc(CN2CCc3c([nH]c4ccccc34)C2CC(C)C)n1 (stereo not drawn),2,.,-8,8,.
COc1ccc(C(CC(=O)N2CCOCC2)c2c(OC)cc(OC)c3c(-c4ccccc4)cc(=O)oc23)cc1 (stereo not drawn),52*,27,2,93*,.
O=C(CN1C(=O)/C(=C2/SC(=S)N(CCS(=O)(=O)O)C2=O)c2ccccc21)Nc1cccc(C(F)(F)F)c1,.,.,14,.,.
C[C@@H]1CCCCO[C@H](CN(C)Cc2ccc(C(=O)O)cc2)[C@@H](C)CN([C@H](C)CO)C(=O)c2cc(NC(=O)CCC(F)(F)F)ccc2O1,.,.,-7,.,.
N#Cc1c(N2CCN(c3ccc(F)cc3)CC2)nc(N)c2c(N)nc3c(c12)CC(=O)N3C1CC1,8.0*,5,-29,?,0
CN(c1ccc(OCC(=O)OCC(=O)Nc2ccc(Br)cc2)cc1)S(=O)(=O)c1cccs1,41,5,-12,-9,1
Cc1cc(=O)n2ccccc2c1C#N,-4,5,3,-2,1
Cc1ccc(-c2[nH]nc3c2C(C)C(C#N)=C(N)O3)cc1 (stereo not drawn),63,-2,3,9.9*,0
Cc1cc(C(=O)COC(=O)c2ccco2)c(C)n1Cc1ccco1,6,5,6,26,2
COc1ccc(/C=N/NC(=O)c2nn(-c3ccc(Cl)cc3)c(=O)c3c(N)scc23)cc1,45,-3,11,66,0
O=C(Cc1ccccc1[N+](=O)[O-])NCC1(c2cccc3c2OCO3)OCCO1,.,.,7,.,.
CCCC(C)C(=O)Nc1nnc(CCc2ccccc2)s1 (stereo not drawn),-5,.,0,31,.
CN(C)c1ccc(-c2nnc(-c3ccc(S(=O)(=O)C(F)F)cc3)o2)cc1,74*,-32,-63,68*,1
COc1ccc(-c2cnnc(N/N=C/c3ccc(-c4ccc([N+](=O)[O-])cc4)o3)n2)cc1,-6,31*,-76,1,0
CCCNC(=O)c1ccc2c(=O)n(Cc3ccco3)c(=S)[nH]c2c1,99*,-7,-62,91*,1
CC(=O)NC(Cc1ccccc1)C(=O)OCC(=O)c1ccc(Cl)cc1 (stereo not drawn),99*,0,-12,+,0
O=C1C=C(N2CCN(c3ccccn3)CC2)C(=O)c2c(O)ccc(O)c21,.,.,6,.,.
Cc1ccccc1-c1nn(-c2ccc(F)cc2F)cc1CNC1CC1,+,2,0,54*,0
COc1cc(NC(=O)CSc2ccc(-c3ccco3)nn2)cc(OC)c1,-2,.,19,60*,.
CN(Cc1ccccc1)C(=O)c1nc[nH]c1C(=O)N(C)Cc1ccccc1,.,.,-2,.,.
N#Cc1c(NC(=O)c2ccncc2)sc2c1CCC2,6.8*,6,7,51*,2
CS(=O)(=O)c1ccc(-c2csc(-c3cccnc3)n2)cc1,-5,.,-7,-3,.
CN(C)c1ccc(N/C=C/C(=O)c2ccc(F)cc2)cc1,58*,-13,-69,47*,0
